# About 2,000 (36%) of roughly 5,500 compounds were called active. Roughly 18% stayed inconclusive and do not appear here. Some of the results follow. Values without a mark were called inactive. Rule as the data show it: active = normalized growth mostly below about 0.91 (no sharp cut-off); inconclusive = no clear call, values can overlap the other calls; inactive = mostly above about 0.92.
# Assay: chemical genetic growth profiling, strain panel (AID 1159580);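 also: tested at 20 µM; growth read once vehicle control cultures reached saturation at 30 °C; 1 = growth at the plate median or of vehicle wells; lower values mean less growth of the strain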
# Settings: S. cerevisiae deletion strains, growth OD
# [1] = locus YAR019C, strain CDC15, hits give low values
# [2] = locus YBL105C, strain PKC1, hits give low values
# [3] = locus YBR135W, strain CKS1, hits give low values
# [4] = locus YBR136W, strain MEC1, hits give low values
# [5] = locus YBR160W, strain CDC28, hits give low values
# [6] = locus YDL017W, strain CDC7, hits give low values
# [7] = locus YDL028C, strain MPS1, hits give low values
# [8] = locus YDL101C, strain DUN1, hits give low values
# [9] = locus YDL108W, strain KIN28, hits give low values
# [10] = locus YDL132W, strain cdc53, hits give low values
# [11] = locus YDL214C, strain PRR2, hits give low values
# [12] = locus YDR052C, strain DBF4, hits give low values
# [13] = locus YDR054C, strain cdc34, hits give low values
# [14] = locus YDR226W, strain ADK1, hits give low values
# [15] = locus YDR477W, strain SNF1, hits give low values
# [16] = locus YER123W, strain YCK3, hits give low values
# [17] = locus YER133W, strain GLC7, hits give low values
# [18] = locus YFL009W, strain cdc4, hits give low values
# [19] = locus YFL029C, strain CAK1, hits give low values
# [20] = locus YFR003C, strain YPI1, hits give low values
# [21] = locus YFR019W, strain FAB1, hits give low values
# [22] = locus YFR028C, strain CDC14, hits give low values
# [23] = locus YGR040W, strain KSS1, hits give low values
# [24] = locus YGR052W, strain FMP48, hits give low values
# [25] = locus YGR092W, strain DBF2, hits give low values
# [26] = locus YHR030C, strain SLT2, hits give low values
# [27] = locus YHR079C, strain IRE1, hits give low values
# [28] = locus YHR082C, strain KSP1, hits give low values
# [29] = locus YHR205W, strain SCH9, hits give low values
# [30] = locus YIL147C, strain SLN1, hits give low values
# [31] = locus YJL095W, strain BCK1, hits give low values
# [32] = locus YJL157C, strain FAR1, hits give low values
# [33] = locus YJR016C, strain ILV3, hits give low values
# [34] = locus YJR066W, strain TOR1 (second series), hits give low values
# [35] = locus YJR066W, strain TOR1, hits give low values
# [36] = locus YKL048C, strain ELM1, hits give low values
# [37] = locus YKL067W, strain YNK1, hits give low values
# [38] = locus YKL101W, strain HSL1, hits give low values
# [39] = locus YKL193C, strain SDS22, hits give low values
# [40] = locus YKL203C, strain TOR2, hits give low values
# [41] = locus YLR113W, strain HOG1, hits give low values
# [42] = locus YLR133W, strain CKI1, hits give low values
# [43] = locus YLR403W, strain SFP1, hits give low values
# [44] = locus YML070W, strain DAK1, hits give low values
# [45] = locus YMR001C, strain CDC5, hits give low values
# [46] = locus YMR205C, strain PFK2 (second series), hits give low values
# [47] = locus YMR277W, strain FCP1, hits give low values
# [48] = locus YNL006W, strain LST8, hits give low values
# [49] = locus YNL020C, strain ARK1, hits give low values
# [50] = locus YNL161W, strain CBK1, hits give low values
# [51] = locus YNL183C, strain NPR1, hits give low values
# [52] = locus YNL207W, strain RIO2, hits give low values
# [53] = locus YNL222W, strain SSU72, hits give low values
# [54] = locus YNL307C, strain MCK1 (second series), hits give low values
# [55] = locus YOL078W, strain AVO1, hits give low values
# [56] = locus YOL136C, strain PFK27, hits give low values
# [57] = locus YOR061W, strain CKA2, hits give low values
# [58] = locus YOR119C, strain RIO1, hits give low values
# [59] = locus YOR231W, strain MKK1, hits give low values
# [60] = locus YOR329C, strain SCD5, hits give low values
# [61] = locus YPL031C, strain PHO85, hits give low values
# [62] = locus YPL153C, strain RAD53, hits give low values
# [63] = locus YPL204W, strain HRR25, hits give low values
# [64] = locus YPL209C, strain IPL1, hits give low values
# [65] = locus YPL256C, strain CLN2, hits give low values
# [66] = locus YPR025C, strain CCL1, hits give low values
# [67] = locus YPR106W, strain ISR1, hits give low values
# [68] = locus YPR111W, strain DBF20, hits give low values
# [69] = strain NNK1, hits give low values
# [70] = strain TSCII, hits give low values
structure (smiles),measurement,setting,value
O=C1Nc2ccccc2/C1=N/N=C\c1ccccc1Cl,normalized growth,[1],0.975
same,normalized growth,[2],0.967
same,normalized growth,[3],0.986
same,normalized growth,[4],0.966
same,normalized growth,[5],0.972
same,normalized growth,[6],0.97
same,normalized growth,[7],0.97
same,normalized growth,[8],0.97
same,normalized growth,[9],0.969
same,normalized growth,[10],0.977
same,normalized growth,[11],0.92
same,normalized growth,[12],0.968
same,normalized growth,[13],0.97
same,normalized growth,[14],0.987
same,normalized growth,[15],0.909
same,normalized growth,[16],0.85
same,normalized growth,[17],0.928
same,normalized growth,[18],0.978
same,normalized growth,[19],0.982
same,normalized growth,[20],0.966
same,normalized growth,[21],0.935
same,normalized growth,[22],0.987
same,normalized growth,[23],0.903
same,normalized growth,[24],0.838
same,normalized growth,[25],0.867
same,normalized growth,[26],0.83 (active)
same,normalized growth,[27],0.906
same,normalized growth,[28],0.918
same,normalized growth,[29],0.858
same,normalized growth,[30],0.973
same,normalized growth,[31],0.798
same,normalized growth,"locus YJL128C, strain PBS2, hits give low values",0.925
same,normalized growth,[32],0.928
same,normalized growth,[33],0.986
same,normalized growth,[34],0.916
same,normalized growth,[35],0.9
same,normalized growth,[36],0.901
same,normalized growth,[37],0.896
same,normalized growth,[38],0.893
same,normalized growth,[39],0.971
same,normalized growth,[40],0.954
same,normalized growth,[41],0.708 (active)
same,normalized growth,[42],0.916
same,normalized growth,[43],0.902
same,normalized growth,[44],0.897
same,normalized growth,[45],0.976
same,normalized growth,[46],0.887
same,normalized growth,[47],0.972
same,normalized growth,[48],0.974
same,normalized growth,[49],0.896
same,normalized growth,[50],0.976
same,normalized growth,[51],0.841
same,normalized growth,[52],0.974
same,normalized growth,[53],0.979
same,normalized growth,[54],0.855
same,normalized growth,[55],0.968
same,normalized growth,[56],0.904
same,normalized growth,[57],0.888
same,normalized growth,[58],0.93
same,normalized growth,[59],0.823
same,normalized growth,[60],0.965
same,normalized growth,[61],0.877
same,normalized growth,[62],0.915
same,normalized growth,[63],0.888
same,normalized growth,[64],0.977
same,normalized growth,[65],0.907
same,normalized growth,[66],0.97
same,normalized growth,[67],0.97
same,normalized growth,[68],0.963
same,normalized growth,[69],0.967
same,normalized growth,[70],0.976
O=C1Nc2ccccc2/C1=N/N=C\c1cc(Br)cc(Br)c1O,normalized growth,[1],0.947
same,normalized growth,[2],0.959
same,normalized growth,[3],0.964
same,normalized growth,[4],0.955
same,normalized growth,[5],0.959
same,normalized growth,[6],0.957
same,normalized growth,[7],0.95
same,normalized growth,[8],0.946
same,normalized growth,[9],0.957
same,normalized growth,[10],0.944
same,normalized growth,[11],0.231 (active)
same,normalized growth,[12],0.944
same,normalized growth,[13],0.916
same,normalized growth,[14],0.951
same,normalized growth,[15],0.246 (active)
same,normalized growth,[16],0.233 (active)
same,normalized growth,[17],0.249 (active)
same,normalized growth,[18],0.945
same,normalized growth,[19],0.949
same,normalized growth,[20],0.947
same,normalized growth,[21],0.396 (active)
same,normalized growth,[22],0.964
same,normalized growth,[23],0.278 (active)
same,normalized growth,[24],0.132 (active)
same,normalized growth,[25],0.121 (active)
same,normalized growth,[26],0.128 (active)
same,normalized growth,[27],0.132 (active)
same,normalized growth,[28],0.124 (active)
same,normalized growth,[29],0.0116 (active)
same,normalized growth,[30],0.948
same,normalized growth,[31],0.112 (active)
same,normalized growth,[32],0.147 (active)
same,normalized growth,[33],0.969
same,normalized growth,[34],0.393 (active)
same,normalized growth,[35],0.114 (active)
same,normalized growth,[36],0.303 (active)
same,normalized growth,[37],0.194 (active)
same,normalized growth,[38],0.225 (active)
same,normalized growth,[39],0.937
same,normalized growth,[40],0.209 (active)
same,normalized growth,[41],0.331 (active)
same,normalized growth,[42],0.134 (active)
same,normalized growth,[43],0.0728 (active)
same,normalized growth,[44],0.259 (active)
same,normalized growth,[45],0.945
same,normalized growth,[46],0.204 (active)
same,normalized growth,[47],0.959
same,normalized growth,[48],0.764 (active)
same,normalized growth,[49],0.114 (active)
same,normalized growth,[50],0.943
same,normalized growth,[51],0.128 (active)
same,normalized growth,[52],0.957
same,normalized growth,[53],0.96
same,normalized growth,[54],0.128 (active)
same,normalized growth,[55],0.937
same,normalized growth,[56],0.198 (active)
same,normalized growth,[57],0.105 (active)
same,normalized growth,[58],0.184 (active)
same,normalized growth,[59],0.139 (active)
same,normalized growth,[60],0.937
same,normalized growth,[61],0.203 (active)
same,normalized growth,[62],0.196 (active)
same,normalized growth,[63],0.199 (active)
same,normalized growth,[64],0.967
same,normalized growth,[65],0.313 (active)
same,normalized growth,[66],0.959
same,normalized growth,[67],0.943
same,normalized growth,[68],0.933
same,normalized growth,[69],0.34 (active)
same,normalized growth,[70],0.951

# From PubChem BioAssay AID1159580 (chemical genetic matrix, 2015)
